Pf growth 48h = Primary qHTS for delayed death inhibitors of the malarial parasite plastid, 48 hour incubation; AID 504832, 2011; P. falciparum luciferase growth in erythrocytes, 48 h; 310,000 compounds, 5.9% hits; Potency, µM (top dose mostly 28.7 µM), for the others: at the top dose activity change, negative = inhibition, usual class: inhibitors; note: potency is the fitted concentration of half-maximal effect; % is set by controls: 0 for no effect and ±100 for the full control effect
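Luminescence readout; reporter = integrated firefly luciferase in P. falciparum. RBC culture at 2% hematocrit, 0.1% parasitemia final, 37 C/5% CO2; decreased signal taken as growth inhibition.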
FBPA Giardia inh = qHTS Assay for Inhibitors of Fructose-1,6-bisphosphate Aldolase from Giardia Lamblia; A8B2U2; purified Giardia FBPA; Potency, µM (top dose mostly 59.6 µM), for the others: at the highest dose activity, negative = inhibition, usual class: inhibitors; 290,000 compounds, 0.71% hits; AID 2451, 2010; note: potency is the fitted concentration of half-maximal effect; % is set by controls: 0 for no effect and ±100 for the full control effect; nearly all actives have a fitted effect of over 55% in size
Target sequence (A8B2U2 whole entry, looked up): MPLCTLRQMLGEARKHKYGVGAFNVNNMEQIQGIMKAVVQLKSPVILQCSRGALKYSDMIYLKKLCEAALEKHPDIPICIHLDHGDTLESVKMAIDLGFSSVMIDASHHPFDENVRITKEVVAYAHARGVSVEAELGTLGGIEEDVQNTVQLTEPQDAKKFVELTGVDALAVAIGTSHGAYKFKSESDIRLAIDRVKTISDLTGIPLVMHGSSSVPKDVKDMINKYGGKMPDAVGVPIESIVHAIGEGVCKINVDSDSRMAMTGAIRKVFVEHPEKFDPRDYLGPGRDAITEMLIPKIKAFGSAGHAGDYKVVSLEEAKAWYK
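40 nM FBPA preincubated 10 min at RT with compound (up to 57.5 uM final), then substrate plus GAPDH/TPI/NAD/arsenate coupling and diaphorase/resazurin added. Fluorescence read after 20 min at RT, 525/598 nm.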
Pf growth 96h = Primary qHTS for delayed death inhibitors of the malarial parasite plastid, 96 hour incubation; P. falciparum luciferase reporter growth, 96 h; Potency, µM (series often up to 28.7 µM), without a hit: at the highest dose activity change, negative = inhibition, actives largely listed as inhibitors; 320,000 compounds, 6.9% hits; AID 504834, 2011; note: potency is the fitted concentration of half-maximal effect; % is set by controls: 0 for no effect and ±100 for the full control effect
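Luminescence readout: decreased luciferase signal marks inhibited growth of reporter-expressing P. falciparum in infected red cells (2% hematocrit, 0.05% parasitemia final), exposed to compound two generations (96 h, 37 C, 5% CO2).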
Shiga toxin inh = A qHTS for Small Molecule Inhibitors of Shiga Toxin | Vero cells, Shiga toxin protein synthesis inhibition reporter | inhibition, % at 38.7 µM | 290,000 compounds, 9.2% hits; in the data active = inhibition mostly above about 28%, no sharp cut-off; inactive = mostly below about 43%; note: 0% is about no effect
NS1 function inh = qHTS Assay for Inhibitors of Influenza NS1 Protein Function. Potency, µM (titrated, usually from 46.1 µM), for the others: at the top dose activity, positive = more growth. 270,000 compounds, 0.4% hits; calls by dose curve; note: potency is the fitted concentration of half-maximal effect; actives are rising curves; nearly all actives have a fitted effect of over 50% in size
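S. cerevisiae expressing influenza A NS1, grown in glucose, washed, then diluted 1:100 into pH 6.0 -URA galactose medium with 23 nl compound. Growth recovery read as OD600; NS1-free strain serves as control.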
Cycloheximide cs = Cycloheximide Counterscreen for Small Molecule Inhibitors of Shiga Toxin; 300,000 compounds, 12% hits; cell reporter, cycloheximide protein synthesis inhibition counterscreen; max response, %; AID 2314, 2010; in the data active = max response mostly above about 13%, no sharp cut-off; inactive = mostly below about 14%; note: read at 38.3 µM for the half of the compounds with a filed dose; 0% is about no effect
* marks the source's active call; other numbers are inactive results; ? = inconclusive; / = no result given; [ ] = dose if it differs, or a comment. A selection: hits, their analogues and other compounds. The true share with any hit is near 21%. Unless noted, calls come from the whole dose curve; as a rule, active = well fitted curve in the direction sought with a large enough effect; inconclusive = small, poorly fitted or top-dose-only effect, or another doubt; inactive = no such curve, though single readings can be large; an effect the other way counts as inactive or inconclusive.

SMILES | Pf growth 48h | FBPA Giardia inh | Pf growth 96h | Shiga toxin inh | NS1 function inh | Cycloheximide cs
Nc1nc(-c2ccccc2)nc2sc3c(c12)CCCC3 | 153% | -12% | -1% | 124* | -5% | 53*
Cc1ccc2c(c1)nnn2C1CCN(CC(=O)Nc2ccc(F)cc2)CC1 | ? | 4% | ? | -4 | -2% | 1
CCOC(=O)c1ccc(NCc2nc3ccccc3[nH]2)cc1 | 16% | -3% | 0% | 73* | -10% | 53*
c1ccc(C2=NN(c3ccccc3)CC2)cc1 | 148% | -2% | 137% | 114* | -5% | 61*
COCCNc1c2c(nc3c(-c4ccccc4)c(C)nn13)CCC2 | ? | -7% | ? | -8 | -4% | -1
CC(=O)N1CCC2(CC1)CN(c1ccccc1)C2 | / | -3% | / | / | / | /
O=C(Cn1nnc2ccccc2c1=O)Nc1cccc(S(=O)(=O)N2CCOCC2)c1 | ? | -3% | -27% | 36 | 8% | -3
O=C(O)c1ccccc1N/N=C/C1=C(N2CCOCC2)C(=C\c2ccccc2)/CC1 | 10µM* | -5% | ? | 59* | 4% | 15
O=C(Cc1cccs1)N/N=C/C=C/c1ccccc1[N+](=O)[O-] | 49% | -5% | 93% | 62* | -3% | 22*
O=C(NNC(=O)c1ccc([N+](=O)[O-])o1)c1ccccc1 | ? | -20% | -12% | 52 | -2% | 25*
COc1ccc(OC)c(CCNC(=O)c2cccc(NC(=O)C3=C(C)OCCS3)c2)c1 | ? | / | 23% | -13 | -19% | -11
COc1ccc(/C=C/C(=O)Nc2cccc(S(=O)(=O)NC3=NCCCCC3)c2)cc1 | 56% | 2% | 90% | 74* | 9% | 26*
Cc1cc(C(=O)NC2CCCCC2)on1 | 2% | 5% | 16% | 7 | -5% | 7
O=C(NC(=O)c1cccc(F)c1)Nc1nc(-c2ccc(F)cc2)cc(C(F)(F)F)n1 | ? | 3% | 29% | 9 | / | -2
CN(c1ccccc1)c1nc(N)c([N+](=O)[O-])c(Nc2ccc(F)cc2)n1 | -16% | -5% | 0% | -5 | 0% | 7
COc1ccc(CCNC(=O)CCNS(=O)(=O)c2cccc(Cl)c2)cc1OC | -17% | 1% | ? | -6 | / | -1
CC(Nc1cc(N2CCOCC2)ccc1[N+](=O)[O-])c1ccccc1 (centres undefined) | ? | -7% | -13% | -13 | 13% | -3
C/C1=C2N=C(/C=C3N=C(/C(C)=C4\[N-]C(C)(C5N=C1C(C)(CCC(=O)NCC(C)OP(=O)([O-])O[C@H]1C(O)C(n6cnc7cc(C)c(C)cc76)O[C@@H]1CO)C5CC(N)=O)C(C)(CC(N)=O)C4CCC(N)=O)C(C)(CC(N)=O)C\3CCC(N)=O)C(C)(C)C/2CCC(N)=O.[CH2-]C1OC(n2cnc3c(N)ncnc32)C(O)C1O.[Co] (some centres undefined) | 8.5µM* | ? | 6.7µM* | / | / | /
Cc1nc2ccccc2nc(C)c1=NO | 30% | ? | 51% | 114* | -48% | 51*
COc1ccc(C)cc1NC(=O)C1CCN(S(=O)(=O)c2cccc3cccnc23)CC1 | ? | -7% | 21% | -2 | -109% | -3
O=C(Cc1cccc(NC(=O)C2CCN(C(=O)C3CCCC3)CC2)c1)Nc1cccc(C(=O)N2CCCC2)c1 | 15µM* | / | ? | / | / | /
CC(C)CN(CC(C)C)C(=O)CN1C(=O)NC2(CCCc3ccccc32)C1=O (centres undefined) | -26% | 13% | -24% | -3 | -4% | 13
CCN(CC)CCOc1ccc2c(c1)C(=O)c1cc(OCCN(CC)CC)ccc1-2 | 4.3µM* | 0% | 6µM* | / | / | /
CC(C)(COP(=O)(O)OP(=O)(O)OC[C@H]1O[C@@H](n2cnc3c(N)ncnc32)[C@H](O)[C@@H]1OP(=O)(O)O)C(O)C(=O)NCCC(=O)NCCS (some centres undefined) | 31% | / | 83% | / | / | /
COCCN1C(=O)C(CC(=O)Nc2ccc(C(=O)O)cc2)SC1=Nc1ccccc1 (centres undefined) | 9% | 2% | 68% | 10 | 0% | 1
SMILES | Pf growth 48h | FBPA Giardia inh | Pf growth 96h | Shiga toxin inh | NS1 function inh | Cycloheximide cs
CCC1CSC(Nc2ccc(C(=O)/C=C/c3ccc(Br)cc3)cc2)=N1 (centres undefined) | ? | 0% | ? | 57* | ? | 49*
O=C(Nc1ccc2c(c1)OCO2)N1CCN(c2ncc(C(F)(F)F)cc2Cl)CC1 | ? | -5% | / | 21 | -25% | 22
Cc1ccc(/C(N)=N/OC(=O)Cc2cccs2)cc1 | 232% | 0% | 163% | 143* | 6% | 50*
COc1ccc(CNCCC(c2ccccc2)C2CCOC(C)(C)C2)cc1 (centres undefined) | ? | 1% | ? | 8 | / | -6
CCOCCCN(C(=O)Cn1nnc(-c2ccc(OC)c(OC)c2)n1)C(C(=O)NCC1CCCO1)c1ccc(F)cc1 (centres undefined) | ? | -4% | -16% | -3 | -7% | -3
COc1cc(CNc2ccc3[nH]c(=O)[nH]c3c2)ccc1OCc1c(F)cccc1Cl | 12% | -12% | 29% | 7 | 6% | 2
OC(COc1ccc2cc(Br)ccc2c1)CN1CCCC1 (centres undefined) | ? | -16% | 31% | 77* | -1% | 46*
O=C(Nc1ccc(N2CCCCC2)cc1)c1ccccc1 | -70% | 2% | / | 88* | 0% | 22
COc1cccc(NC(=O)N2CCCc3ccccc32)c1 | 33% | -10% | -11% | 73* | 3% | 47*
COc1cccc(NC(=O)c2ccc(-c3ccccc3[N+](=O)[O-])o2)c1 | -4% | -3% | 26% | 37 | / | 25
O=[N+]([O-])c1ccc2c(c1)nc1n2CCN(CC2CCCO2)C1 (centres undefined) | 41% | -1% | 23% | 24 | 4% | 28*
CCN(CC)C(=O)C(=O)c1cc(C)n(-c2ccc(F)cc2)c1C | 15% | 7% | -16% | -6 | 0% | 12
CCN1CCN(c2cc(C)c3cc(NC(=S)NCCCN4CCc5ccccc5C4)ccc3n2)CC1 | 7.4µM* | -27% | ? | 27 | / | -11
COc1cccc(OCC(=O)NNC(=O)c2ccc3ccccc3c2)c1 | 57% | / | -6% | 40 | -7% | -2
COc1ccccc1CCn1c(=O)c(-c2ccc(F)c(F)c2)nc2cncnc21 | / | -3% | / | / | / | /
Cc1ccc(CNC(=O)c2cc3c(=O)n4ccccc4nc3n(CC3CCCO3)c2=N)cc1 (centres undefined) | 2.6µM* | 1% | ? | -6 | -3% | -4
CCOC(=O)c1cnn(Cc2cccc(Cl)c2)c1C | 13µM* | 13% | ? | -1 | / | 23
COc1ccccc1CN1CC(C(=O)NCc2c(F)ccc(C)c2F)CCC1=O (centres undefined) | -2% | / | ? | 82* | 12% | 47*
CC(C)C(=O)N1CCN(c2ccccc2NC(=O)c2cccc3ccccc23)CC1 | ? | 8% | ? | 15 | -6% | -2
COc1ccc(-n2nc3cc(C)c(NC(C)=O)cc3n2)cc1 | 94% | 8% | 1% | 140* | 0% | 32*
COC(=O)C(=Cc1ccc(-c2ccsc2C(=O)OC)o1)C(=O)OC | -9% | -2% | -15% | 45* | -1% | 38*

Screening results (PubChem)
